Columns and labels:
Details in all cases: concentration: 1 μM,replicates: in singlicate; n = 1
[1] = test system: STK36
[2] = test system: STK39
[3] = test system: SYK
[4] = test system: SgK110
[5] = test system: T1, TAK1
T1 construct: gene MAP3K7

[6] = test system: TAOK1
[7] = test system: TAOK2
[8] = test system: TAOK3
[9] = test system: TBK1
[10] = test system: TEC
[11] = test system: TESK1
[12] = test system: TGFBR1
[13] = test system: TGFBR2
[14] = test system: TIE1
[15] = test system: T2, TIE2
T2 construct: gene TEK

[16] = test system: TLK1
[17] = test system: TLK2
[18] = test system: TNIK
[19] = test system: TNK1
[20] = test system: TNK2
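Note: KINOMEscan kinase panel screen.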

Compound | %Inh [1] [%] | %Inh [2] [%] | %Inh [3] [%] | %Inh [4] [%] | %Inh [5] [%] | %Inh [6] [%] | %Inh [7] [%] | %Inh [8] [%] | %Inh [9] [%] | %Inh [10] [%] | %Inh [11] [%] | %Inh [12] [%] | %Inh [13] [%] | %Inh [14] [%] | %Inh [15] [%] | %Inh [16] [%] | %Inh [17] [%] | %Inh [18] [%] | %Inh [19] [%] | %Inh [20] [%]
O=C1NCCc2[nH]c(-c3ccncc3)cc21 | 6 | 23 | 11 | 0 | 23 | 96.9 | 16 | 41 | 20 | 0 | 6 | 33 | 44 | 0 | 5 | 31 | 8 | 35 | 15 | 0
CN1CCN(CCCNc2nccc(-c3c(-c4ccc(F)cc4)nn4cc(C(N)=O)ccc34)n2)CC1 [GW622475] | 98.9 | 23 | 11 | 7 | 29 | 13 | 0 | 10 | 0 | 8 | 23 | 92.3 | 77 | 6 | 0 | 39 | 0 | 76 | 0 | 13
Cc1ccc(C(=O)Nc2ccc(Oc3ccc4nc(NC(=O)C5CC5)cn4c3)c(F)c2)c(=O)n1-c1ccccc1 | 3 | 25 | 59 | 0 | 0 | 0 | 0 | 0 | 44 | 55 | 30 | 16 | 0 | 95 | 99.4 | 0 | 0 | 18 | 64 | 0
Cn1ccc2ncnc(Oc3ccc(NC(=O)Nc4cncc(C(F)(F)F)c4)c(Cl)c3)c21 | 0 | 0 | 0 | 9 | 11 | 0 | 0 | 0 | 0 | 0 | 0 | 0 | 0 | 80 | 92.8 | 5 | 0 | 0 | 0 | 0
NC(=O)Nc1sc(-c2ccc(F)cc2)cc1C(N)=O [GW789449] | 0 | 0 | 32 | 0 | 75 | 61 | 41 | 3 | 41 | 1 | 24 | 27 | 0 | 0 | 12 | 4 | 0 | 33 | 32 | 26
FC(F)(F)c1cc(Br)cc(Nc2nccc(-c3cnn4ncccc34)n2)c1 [GW810578] | 19 | 0 | 21 | 0 | 62 | 58 | 0 | 4 | 17 | 0 | 11 | 27 | 99.3 | 18 | 0 | 0 | 14 | 0 | 36 | 0
Cc1ccc(CC(=O)N2CCc3cc(-c4cn(C)c5ncnc(N)c45)ccc32)cc1 [GSK2634758] | 3 | 1 | 33 | 0 | 17 | 0 | 0 | 0 | 4 | 0 | 36 | 0 | 0 | 89 | 48 | 0 | 0 | 1 | 0 | 42
COC(=O)Nc1nc2cc(Oc3ccc(NC(=O)Nc4cc(C(F)(F)F)ccc4Cl)cc3)ccc2[nH]1.Cl [GW697465] | 0 | 13 | 24 | 0 | 62 | 0 | 0 | 0 | 0 | 15 | 7 | 28 | 6 | 91.5 | 99.2 | 0 | 0 | 0 | 28 | 8
COc1cccc(CNC(=O)NC2CCN(c3ccnc(Nc4cc(OC)c(OC)c(OC)c4)n3)C2)c1 (stereo not shown) [GSK1379765] | 0 | 10 | 9 | 0 | 0 | 0 | 0 | 0 | 36 | 13 | 40 | 24 | 0 | 100 | 0 | 0 | 0 | 0 | 0 | 8
COC(=O)c1cccc(NC(=O)NC2CCN(c3ccnc(NCc4ccc(F)cc4)n3)CC2)c1 [GSK1379860] | 0 | 0 | 25 | 0 | 0 | 0 | 0 | 0 | 0 | 15 | 16 | 25 | 0 | 0 | 0 | 0 | 0 | 0 | 0 | 15
C[C@@H](Oc1cc(-n2cnc3cc(-c4cnn(C)c4)ccc32)sc1C(N)=O)c1ccccc1Cl [GSK580432] | 0 | 10 | 92.3 | 0 | 0 | 0 | 0 | 0 | 0 | 0 | 37 | 0 | 0 | 94.2 | 82 | 0 | 0 | 48 | 59 | 64
CCCC(=O)Nc1n[nH]c2ncccc12 [SB-601436] | 4 | 0 | 8 | 0 | 0 | 2 | 3 | 0 | 0 | 0 | 5 | 0 | 0 | 0 | 0 | 0 | 0 | 0 | 0 | 0
CC(C)S(=O)(=O)N1CCN(Cc2ccc3c(c2)nc(NC(=O)c2ccsc2)n3C[C@H](O)c2ccccc2)CC1 [GW635815] | 0 | 10 | 78 | 0 | 79 | 0 | 0 | 0 | 50 | 0 | 37 | 0 | 0 | 28 | 0 | 0 | 0 | 65 | 79 | 19
Cn1cc(-c2cccc3c(N)c(C(N)=O)nnc23)cn1 | 6 | 29 | 11 | 0 | 21 | 25 | 29 | 12 | 31 | 0 | 0 | 0 | 16 | 6 | 1 | 2 | 0 | 5 | 0 | 0
CSc1nccc(-c2c(-c3ccc(F)cc3)ncn2CCCN2CCOCC2)n1.Cl [SB-217146] | 0 | 0 | 5 | 3 | 3 | 0 | 45 | 6 | 33 | 2 | 0 | 0 | 0 | 0 | 0 | 0 | 15 | 0 | 26 | 0
C[C@@H]1CCN(C(=O)N2CCCC2)C[C@@H]1N(C)c1ncnc2[nH]ccc12 | 7 | 0 | 21 | 73 | 43 | 0 | 0 | 0 | 64 | 0 | 16 | 0 | 0 | 22 | 10 | 12 | 0 | 14 | 69 | 0
CCn1c(-c2nonc2N)nc2cncc(CNC3CCNCC3)c21.Cl [SB-747651] | 0 | 24 | 21 | 2 | 0 | 0 | 1 | 0 | 7 | 2 | 20 | 10 | 0 | 5 | 0 | 0 | 0 | 0 | 0 | 8
Cn1ccc2ncnc(Oc3ccc(NC(=O)Nc4cc(C(C)(C)C)on4)c(Cl)c3)c21 | 0 | 23 | 0 | 27 | 81 | 0 | 0 | 0 | 28 | 9 | 0 | 13 | 0 | 88 | 97.1 | 15 | 0 | 92.5 | 0 | 0
Cc1nnc(-c2ccc3occ(-c4ccc(S(C)=O)cc4)c3n2)o1 (stereo not shown) | 0 | 0 | 0 | 3 | 0 | 0 | 0 | 0 | 30 | 0 | 0 | 0 | 0 | 0 | 0 | 3 | 0 | 1 | 0 | 0
O=C(Nc1cccc(Oc2ccc3nccn3n2)c1)Nc1cccc(C(F)(F)F)c1 | 0 | 0 | 0 | 16 | 0 | 0 | 0 | 0 | 8 | 0 | 11 | 4 | 0 | 75 | 5 | 14 | 0 | 51 | 26 | 0

From paper PMC5540273 (PLoS ONE, 2017)
